# According to PubChem BioAssay (Tox21):
# Inconclusive results are not listed. Entries that show only a call come without a potency. Calls of active or inactive are those of the source. The call rests on the fitted dose curve; in most records, active means well fitted cell-killing curve with a large enough effect in the repeat runs; inconclusive means weak or mixed curves, or effect the other way; inactive means flat fitted curve, though single readings scatter.
# Assay: qHTS assay to identify small molecule antagonists of the androgen receptor (AR) signaling pathway using the MDA cell line - cell viability counter screen (AID 743041; further: nearly all actives have a fitted effect of over 45% in size)
# Conditions: MDA-kb2 viability, CellTiter-Fluor, 16 h, cells co-treated with R1881 androgen agonist; series mostly up to 70.3 µM
# Description: National Center for Advancing Translational Sciences [NCATS]
# NIH Chemical Genomics Center [NCGC]
# U.S. Environmental Protection Agency [EPA]
# National Institutes of Environmental Health Sciences [NIEHS]
# National Toxicology Program [NTP]
# U.S. Food and Drug Administration [FDA]
# Androgen receptor (AR), a nuclear hormone receptor, plays a critical role in AR-dependent prostate cancer and other androgen related diseases. Endocrine disrupting chemicals (EDCs) and their interactions with steroid hormone receptors like AR may cause disruption of normal endocrine function as well as interfere with metabolic homeostasis, reproduction, developmental and behavioral functions. To identify the compounds that inhibit AR signaling, MDA-kb2 AR-luc cell line (from ATCC, deposited by Wilson et al.) was used to screen the Tox21 10K compound library. MDA-kb2 AR-luc cell line is human breast carcinoma cell line that was stably transfected with a luciferase reporter gene under control of the MMTV promoter containing response elements for both androgen receptor (AR) and glucocorticoid receptor (GR). The cytotoxicity of the Tox21 compound library against the MDA-kb2 AR-luc cell line was tested in parallel by measuring the cell viability using CellTiter-Fluor assay (Promega, Madison, WI) in the same wells.
# Tox21 Assay Protocol Summary:
# MDA-kb2 AR-luc cells were dispensed at 3,000 cells/4 uL/well of culture medium into white wall/solid-bottom 1536-well plates using a Multidrop Combi (ThermoFisher Scientific, Waltham, MA) dispenser. After the assay plates were incubated at a 37C and 0% CO2 for 5 hr, 23 nL of compounds dissolved in DMSO, positive controls or DMSO only was transferred to the assay plate by a Pintool station (Kalypsys, San Diego, CA), followed by addition of 1 uL of agonist (R1881) in culture medium using a Bioraptr Flying Reagent Dispenser (FRD) workstation (Beckman Coulter, Indianapolis, IN, USA). The plates were incubated at a 37C and 0% CO2 for 16 h. After 15.5 h incubation, 1uL of CellTiter-Fluor reagent (Promega) was added using a Bioraptr FRD to each plate for measuring cytotoxicity. The fluorescence intensity was quantified on a ViewLux plate reader (PerkinElmer, Shelton, CT) following 30 min incubation at 37C and 0% CO2.
# Potency means the concentration at half of the fitted maximal effect.
row,Compound,Potency
1,CCC(C)(O)CCC=C(C)C (stereo not given),inactive
2,CC#N,inactive
3,CCCCCCOC(=O)C(C)C,inactive
4,Oc1ccc(Nc2ccccc2)cc1,inactive
5,CC1CN(c2cc3c(cc2F)c(=O)c(C(=O)O)cn3-c2ccc(F)cc2F)CCN1 (stereo not given),inactive
6,CCN(CC)CCNC(=O)c1ccc(NC(C)=O)cc1,inactive
7,CCCCCC=CCC=CCCCCCCCC(=O)OCC,inactive
8,C1COCO1,inactive
9,CC(=O)Nc1ccc(N)cc1,inactive
10,CCC(=O)Oc1ccc(/C(CC)=C(\CC)c2ccc(OC(=O)CC)cc2)cc1,inactive
11,CN(C(=O)C(Cl)Cl)c1ccc(OC(=O)c2ccco2)cc1,inactive
12,COc1cc2ncnc(Nc3ccc(F)c(Cl)c3)c2cc1OCCCN1CCOCC1,inactive
13,COc1ccccc1N=Nc1c(S(=O)(=O)O)cc2cc(S(=O)(=O)O)cc(NC(C)=O)c2c1O,45.7 µM (active)
14,Oc1cc(O)c(Cl)cc1Cl,inactive
15,CSc1ccc(Oc2ccc(S(N)(=O)=O)cc2CN(C)C)cc1C,inactive
16,CC(=O)OCC(=O)[C@H]1CC[C@H]2[C@@H]3CCC4=CC(=O)CC[C@]4(C)[C@H]3CC[C@]12C,inactive
17,Fc1c(F)c(F)c(Br)c(F)c1F,inactive
18,CO[C@H]1O[C@H](CO)[C@@H](O)[C@H](O)[C@H]1O,inactive
19,O=C(O)c1snc(Cl)c1Cl,inactive
20,CC(=O)Nc1ccccc1C,inactive

row,Compound,Potency
1,COC(=O)[C@@H]1CC2=CC(=O)CC[C@]2(C)[C@@]23O[C@@H]2C[C@@]2(C)[C@@H](CC[C@@]24CCC(=O)O4)[C@H]13,inactive
2,O=C(NCCCN1CCOCC1)c1ccc(Cl)cc1,inactive
3,CC1(C)O[C@@H]2C[C@H]3[C@@H]4CCC5=CC(=O)C=C[C@]5(C)[C@H]4[C@@H](O)C[C@]3(C)[C@]2(C(=O)CO)O1,inactive
4,CCCOCCOCCO,inactive
5,CCCCOC(=O)CCS,inactive
6,C=CC(C)(O)CCCC(C)CCCC(C)CCCC(C)C (stereo not given),inactive
7,OCCSc1ccccc1,inactive
8,OCC1CC=CCC1 (stereo not given),inactive
9,CCCCC(CC)C(=O)OCCOCCOCCOCCOC(=O)C(CC)CCCC (stereo not given),inactive
10,c1cnc2c(n1)CCCC2,inactive
11,CC[C@H](NC(=O)c1cc(F)ccc1NS(=O)(=O)c1cccc2cccnc12)c1ccccc1,inactive
12,Cc1nc2ccccn2c(=O)c1CCN1CCC(C(=O)c2ccc(F)cc2)CC1,inactive
13,N#C[C@@H]1C[C@@H]2C[C@@H]2N1C(=O)[C@@H](N)C12CC3CC(CC(O)(C3)C1)C2,inactive
14,CCC1(C)CC(=O)NC1=O (stereo not given),inactive
15,Nc1ccc(C(=O)OCCCOC(=O)c2ccc(N)cc2)cc1,inactive
16,CCCCCCCCCCOS(=O)(=O)O,inactive
17,C[Si](NC1CCCCC1)(NC1CCCCC1)NC1CCCCC1,inactive
18,CC(=O)CC(c1ccc([N+](=O)[O-])cc1)c1c(O)c2ccccc2oc1=O (stereo not given),inactive
19,O=Cc1c(Cl)cccc1Cl,inactive
20,CNCCCC1c2ccccc2C=Cc2ccccc21,inactive
